Measurements taken from PubChem BioAssay (Tox21).
Inconclusive results are not listed. Calls of active or inactive are those of the source. The call rests on the fitted dose curve; in most records, active means well fitted cell-killing curve with a large enough effect in the repeat runs; inconclusive means weak or mixed curves, or effect the other way; inactive means no such curve, though single readings can be large or run the other way.

test: qHTS assay to identify small molecule agonists of the RXR signaling pathway - cell viability counter screen (AID 1159529); settings: RXR-alpha-bla HEK293T viability, CellTiter-Glo, 16 h; series mostly up to 76.8 µM; further: nearly all actives have a fitted effect of over 50% in size
Excerpt: National Center for Advancing Translational Sciences [NCATS]
NIH Chemical Genomics Center [NCGC]
U.S. Environmental Protection Agency [EPA]
National Institutes of Environmental Health Sciences [NIEHS]
National Toxicology Program [NTP]
U.S. Food and Drug Administration [FDA]
The Retinoid X receptor (RXR), a nuclear hormone receptor expressed in liver, spleen, placenta, epidermis, central nervous system. These receptors are able to form homo and heterodimers with other nuclear receptors and due to this heterodimerizing ability, RXR functions as master regulators producing diverse physiological effects. Three subtypes of RXR exist; alpha, beta and gamma. Retinoid X receptor alpha (RXR-alpha) has potential roles in metabolic signaling pathways, skin alopecia, dermal cysts, cardiac development, insulin sensitization etc. Therefore screening environmental chemicals on RXR-alpha signaling can be used for the studies focused on such therapeutic applications. For quantification of RXR-alpha ligands signaling, GeneBLAzer RXR alpha-UAS-bla HEK 293T (Life Technologies, Carlsbad, CA) cells containing a beta-lactamase reporter-gene under control of Retinoid X receptor-alpha response element were used to screen Tox21 10K library. The cytotoxicity of the Tox21 compound library against the RXR-alpha HEK 293T cell line was tested in parallel by measuring cell viability using CellTiter-Glo assay (Promega Corporation, Madison, WI) in the same wells.
Tox21 Assay Protocol Summary:
RXR-alpha HEK 293T cells were dispensed at 2,000 cells/6 uL of assay medium containing 2% charcoal-stripped FBS using a Multidrop Combi (ThermoFisher Scientific, Waltham, MA) dispenser. The assay was performed in black wall/clear-bottom 1536-well plates (Greiner Bio-One North America Inc. Monroe, NC). Tetraoctyl ammonium bromide was used as a positive control in the cytotoxicity screen. After the assay plates were incubated at 37 C and 5% CO2 for 5 hr, 23 nL of compounds dissolved in DMSO, positive control or DMSO only were transferred to the assay plate by a Pintool station (Kalypsys, San Diego, CA). The assay plates were incubated at 37 C and 5% CO2 for 16 hr. One uL of LiveBLAzer B/G FRET substrate (Life Technologies) was added using a Flying Reagent Dispenser (FRD) (Aurora Discovery, San Diego, CA) and the plates were incubated at room temperature for 2 hr. Fluorescence intensity (405 nm excitation, 460/530 nm emission) was measured using an Envision plate reader (PerkinElmer, Shelton, CT). For cytotoxicity, 4 uL/well of CellTiter-Glo reagent was added into the assay plates using an FRD. After 30 min incubation at room temperature, the luminescence intensity was measured using a ViewLux plate reader (PerkinElmer).

Compound | outcome
N#CN=C(N)N | inactive
Cc1ccccc1N | inactive
Oc1ccc(Cl)cc1 | inactive
N#Cc1ccccn1 | inactive
COP(=S)(OC)SCN1C(=O)c2ccccc2C1=O | inactive
CNC(=O)O/N=C/C(C)(C)S(C)(=O)=O | inactive
Nc1ccc(N)cc1 | inactive
CNC(=O)O/N=C(\SC)C(=O)N(C)C | inactive
O=[N+]([O-])c1ccc(Cl)cc1 | inactive
C=CC(=O)OCCCCCC(C)C | inactive
C[C@]12CC[C@H](O)CC1=CC[C@@H]1[C@@H]2CC[C@]2(C)C(=O)CC[C@@H]12 | inactive
Nc1ccc([As](=O)(O)O)cc1 | inactive
CC(C)CCCCCCOC(=O)c1ccccc1C(=O)OCCCCCCC(C)C | inactive
CCOC(=O)CC(SP(=O)(OC)OC)C(=O)OCC (stereo not given) | inactive
Sc1ccccc1 | inactive
Cc1cc(O)ccc1Cl | inactive
O=C(O)CCCc1ccc(N(CCCl)CCCl)cc1 | inactive
CN1C(=O)CCS(=O)(=O)C1c1ccc(Cl)cc1 (stereo not given) | inactive
O=C(O)c1cc(Oc2ccc(C(F)(F)F)cc2Cl)ccc1[N+](=O)[O-] | inactive
O=C(O)COc1ccccc1 | inactive

Compound | outcome
Cl[C@H]1OCCO[C@@H]1Cl | inactive
Cc1ccc(O)c(C)c1 | inactive
CNC(=O)O/N=C/C(C)(C)SC | inactive
O=C(O)C1C(C(=O)O)C2(Cl)C(Cl)=C(Cl)C1(Cl)C2(Cl)Cl (stereo not given) | inactive
CCCOC(=O)c1ccccc1C(=O)OCCC | inactive
O=S(=O)(O)OOS(=O)(=O)O | inactive
Cc1cccc(C)c1N | inactive
COP(=S)(OC)Oc1ccc(SC)c(C)c1 | inactive
O=[N+]([O-])c1cc([As](=O)(O)O)ccc1O | inactive
CC(=O)/C=C/c1ccccc1 | inactive
ClCCOCCCl | inactive
COC(=O)Nc1cccc(OC(=O)Nc2cccc(C)c2)c1 | inactive
COc1nc(NC(C)C)nc(NC(C)C)n1 | inactive
CN(C)NC(=O)CCC(=O)O | inactive
CC(=O)C1CCOC1=O (stereo not given) | inactive
Clc1cnc(Oc2ccc(Oc3ncc(Cl)cc3Cl)cc2)c(Cl)c1 | inactive
O=C/C=C/c1ccccc1 | inactive
OC[C@@H](O)[C@H]1O[C@@H]2O[C@H](C(Cl)(Cl)Cl)O[C@@H]2[C@H]1O | inactive
COc1cc(-c2ccc(N)c(OC)c2)ccc1N | inactive
C=CC#N | inactive
